Test results as given in article PMC7862700, “An all-to-all approach to the identification of sequence-specific readers for epigenetic DNA modifications on cytosine”.

Key:
Test in all cases: DAPPL (digital affinity profiling via proximity ligation, sequencing); 10 mM Tris-HCl pH 7.5, 50 mM NaCl, 1 mM DTT, 4% glycerol, room temperature, 30 min; GST-TFs on glutathione beads, 16-mer random dsDNA library, 0.1% formaldehyde crosslink after washing; high values mean tight binding
FEV = target: T1, FEV (Homo sapiens, UniProt Q99581 1-238); conditions: protein: recombinant; tags: N-terminal GST; dsDNA, one strand shown
T1 sequence: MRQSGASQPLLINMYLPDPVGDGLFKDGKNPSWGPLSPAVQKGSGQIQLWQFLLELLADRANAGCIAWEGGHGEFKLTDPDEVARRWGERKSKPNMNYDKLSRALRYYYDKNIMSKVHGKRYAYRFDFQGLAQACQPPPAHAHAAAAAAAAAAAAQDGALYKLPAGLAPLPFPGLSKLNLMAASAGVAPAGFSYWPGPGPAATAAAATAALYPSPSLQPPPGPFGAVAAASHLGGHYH
Procedure, shortened: (§1)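 Binding signal is defined as a hexamer's read frequency for one factor over its frequency for the tag-only sample. To obtain reads, GST-fused human transcription factors were expressed in yeast, captured on glutathione beads, barcoded with DNA and pooled with that sample. Pools met 200 nmole of a 16-mer random double-stranded DNA library in Tris/NaCl/DTT/glycerol buffer for 30 min at room temperature before washing, 0.1% formaldehyde crosslinking, proximity ligation (BsaI/T4 ligase, 1 h, 37 °C), PCR and Illumina NextSeq500 sequencing.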

ETV5 = ETV5 (Homo sapiens, UniProt P41161 1-510); conditions: protein: recombinant; tags: N-terminal GST; dsDNA, one strand shown
Procedure, shortened: as §1

HSF1 = HSF1 (Homo sapiens, UniProt Q00613 1-529); conditions: protein: recombinant; tags: N-terminal GST; chain copies: 3; dsDNA, one strand shown
Procedure, shortened: as §1

SPIC = target: T2, SPIC (Homo sapiens, UniProt Q8N5J4 1-248); conditions: protein: recombinant; tags: N-terminal GST; dsDNA, one strand shown
T2 sequence: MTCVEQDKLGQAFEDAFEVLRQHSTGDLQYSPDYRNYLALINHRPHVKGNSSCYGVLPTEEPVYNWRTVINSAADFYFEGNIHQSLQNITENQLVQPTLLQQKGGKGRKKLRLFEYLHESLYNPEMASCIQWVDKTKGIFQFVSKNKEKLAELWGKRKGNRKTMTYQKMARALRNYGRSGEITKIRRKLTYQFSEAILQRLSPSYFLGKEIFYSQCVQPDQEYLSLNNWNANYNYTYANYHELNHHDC
Procedure, shortened: as §1

ELF4 = ELF4 (Homo sapiens, UniProt Q99607 1-663); conditions: protein: recombinant; tags: N-terminal GST; dsDNA, one strand shown
Procedure, shortened: as §1

ELK4 = target: T3, ELK4 (Homo sapiens, UniProt P28324-2 1-405); conditions: protein: recombinant; tags: N-terminal GST; dsDNA, one strand shown
T3 sequence: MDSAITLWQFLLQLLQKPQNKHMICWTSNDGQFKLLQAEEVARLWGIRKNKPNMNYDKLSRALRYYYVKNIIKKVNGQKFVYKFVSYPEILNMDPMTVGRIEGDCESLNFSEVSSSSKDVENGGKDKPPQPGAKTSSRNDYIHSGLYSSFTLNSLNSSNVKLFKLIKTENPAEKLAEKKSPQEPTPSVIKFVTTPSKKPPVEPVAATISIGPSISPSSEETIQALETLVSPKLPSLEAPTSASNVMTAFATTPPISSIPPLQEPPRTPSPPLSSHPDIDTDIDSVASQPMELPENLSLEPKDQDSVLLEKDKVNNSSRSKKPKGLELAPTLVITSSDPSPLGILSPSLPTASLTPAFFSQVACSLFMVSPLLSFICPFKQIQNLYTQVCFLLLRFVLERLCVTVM
Procedure, shortened: as §1

ETV2 = target: T4, ETV2 (Homo sapiens, UniProt O00321 1-342); conditions: protein: recombinant; tags: N-terminal GST; dsDNA, one strand shown
T4 sequence: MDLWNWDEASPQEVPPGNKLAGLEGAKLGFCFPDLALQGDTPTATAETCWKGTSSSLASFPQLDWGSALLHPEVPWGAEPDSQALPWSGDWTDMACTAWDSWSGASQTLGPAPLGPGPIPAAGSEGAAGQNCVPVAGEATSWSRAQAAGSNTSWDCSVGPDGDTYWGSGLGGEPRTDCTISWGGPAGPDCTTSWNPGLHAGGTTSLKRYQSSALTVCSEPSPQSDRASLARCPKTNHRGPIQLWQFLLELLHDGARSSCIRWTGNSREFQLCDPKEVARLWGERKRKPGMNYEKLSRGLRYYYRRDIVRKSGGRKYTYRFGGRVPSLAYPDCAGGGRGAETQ
Procedure, shortened: as §1

ELF3 = target: T5, ELF3 (Homo sapiens, UniProt P78545 1-371); conditions: protein: recombinant; tags: N-terminal GST; dsDNA, one strand shown
T5 sequence: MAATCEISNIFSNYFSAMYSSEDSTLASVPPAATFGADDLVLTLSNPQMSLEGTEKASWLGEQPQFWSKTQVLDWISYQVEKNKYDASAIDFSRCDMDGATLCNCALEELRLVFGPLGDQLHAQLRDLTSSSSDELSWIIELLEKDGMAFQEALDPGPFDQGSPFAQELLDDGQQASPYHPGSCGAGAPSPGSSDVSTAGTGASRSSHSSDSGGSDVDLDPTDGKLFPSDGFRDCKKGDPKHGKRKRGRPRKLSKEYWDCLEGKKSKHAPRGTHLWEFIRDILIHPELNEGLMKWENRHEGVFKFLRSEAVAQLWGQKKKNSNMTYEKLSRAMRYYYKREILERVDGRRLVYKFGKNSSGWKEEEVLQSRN
Procedure, shortened: as §1

CRX = CRX (Homo sapiens, UniProt O43186 1-299); conditions: protein: recombinant; tags: N-terminal GST; dsDNA, one strand shown
Procedure, shortened: as §1

ETV1 = ETV1 (Homo sapiens, UniProt P50549 1-477); conditions: protein: recombinant; tags: N-terminal GST; dsDNA, one strand shown
Procedure, shortened: as §1

ERF = target: T6, ERF (Homo sapiens, UniProt P50548 1-548); conditions: protein: recombinant; tags: N-terminal GST; dsDNA, one strand shown
T6 sequence: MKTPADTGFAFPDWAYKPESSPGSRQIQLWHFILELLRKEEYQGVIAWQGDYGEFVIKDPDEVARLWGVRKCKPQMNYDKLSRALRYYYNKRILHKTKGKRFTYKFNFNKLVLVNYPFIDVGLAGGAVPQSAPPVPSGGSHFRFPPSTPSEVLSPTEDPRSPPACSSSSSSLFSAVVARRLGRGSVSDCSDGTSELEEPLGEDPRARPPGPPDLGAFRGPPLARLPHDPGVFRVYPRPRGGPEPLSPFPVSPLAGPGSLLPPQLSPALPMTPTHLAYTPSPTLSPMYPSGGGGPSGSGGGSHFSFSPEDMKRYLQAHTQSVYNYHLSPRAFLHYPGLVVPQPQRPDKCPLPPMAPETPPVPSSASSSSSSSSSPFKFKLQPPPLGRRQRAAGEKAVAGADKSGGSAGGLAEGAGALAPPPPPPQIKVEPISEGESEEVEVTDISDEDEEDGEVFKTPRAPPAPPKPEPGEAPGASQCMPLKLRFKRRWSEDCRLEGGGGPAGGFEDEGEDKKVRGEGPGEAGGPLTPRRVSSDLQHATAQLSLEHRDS
Procedure, shortened: as §1

ETV3L = target: T7, ETV3L (Homo sapiens, UniProt Q6ZN32 1-361); conditions: protein: recombinant; tags: N-terminal GST; dsDNA, one strand shown
T7 sequence: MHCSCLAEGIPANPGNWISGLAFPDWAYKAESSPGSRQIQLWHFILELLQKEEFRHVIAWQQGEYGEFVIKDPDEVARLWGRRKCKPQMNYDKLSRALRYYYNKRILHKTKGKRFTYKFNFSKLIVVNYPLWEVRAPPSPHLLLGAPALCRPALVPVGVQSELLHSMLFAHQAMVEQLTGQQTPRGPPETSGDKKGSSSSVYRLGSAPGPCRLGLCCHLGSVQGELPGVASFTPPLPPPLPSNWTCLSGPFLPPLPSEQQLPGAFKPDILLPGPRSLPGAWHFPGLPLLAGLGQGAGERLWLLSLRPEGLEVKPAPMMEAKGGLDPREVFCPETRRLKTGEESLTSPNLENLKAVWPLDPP
Procedure, shortened: as §1

ETS2 = target: T8, ETS2 (Homo sapiens, UniProt P15036 1-469); conditions: protein: recombinant; tags: N-terminal GST; dsDNA, one strand shown
T8 sequence: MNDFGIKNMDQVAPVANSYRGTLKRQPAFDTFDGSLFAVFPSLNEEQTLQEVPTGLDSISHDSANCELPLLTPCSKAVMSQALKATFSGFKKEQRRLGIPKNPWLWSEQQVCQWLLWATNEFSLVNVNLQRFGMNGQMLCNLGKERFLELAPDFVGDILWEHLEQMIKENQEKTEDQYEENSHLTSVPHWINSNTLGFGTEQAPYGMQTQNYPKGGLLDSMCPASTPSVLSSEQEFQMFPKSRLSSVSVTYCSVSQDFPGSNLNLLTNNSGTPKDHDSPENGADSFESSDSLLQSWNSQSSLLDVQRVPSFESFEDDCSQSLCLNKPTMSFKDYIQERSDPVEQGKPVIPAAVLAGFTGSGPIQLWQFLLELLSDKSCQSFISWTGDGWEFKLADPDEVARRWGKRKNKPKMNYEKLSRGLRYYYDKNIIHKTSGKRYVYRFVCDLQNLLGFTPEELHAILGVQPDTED
Procedure, shortened: as §1

SPDEF = target: T9, SPDEF (Homo sapiens, UniProt O95238 1-335); conditions: protein: recombinant; tags: N-terminal GST; dsDNA, one strand shown
T9 sequence: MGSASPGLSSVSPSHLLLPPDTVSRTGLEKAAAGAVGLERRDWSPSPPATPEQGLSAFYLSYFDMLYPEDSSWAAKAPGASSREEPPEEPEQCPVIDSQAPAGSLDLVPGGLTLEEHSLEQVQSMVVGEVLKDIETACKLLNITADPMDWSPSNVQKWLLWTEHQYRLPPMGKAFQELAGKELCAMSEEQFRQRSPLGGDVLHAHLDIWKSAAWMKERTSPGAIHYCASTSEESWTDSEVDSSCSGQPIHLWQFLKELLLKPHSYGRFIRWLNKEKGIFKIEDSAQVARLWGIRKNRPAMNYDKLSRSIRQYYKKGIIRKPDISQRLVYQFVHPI
Procedure, shortened: as §1

ETV7 = target: T10, ETV7 (Homo sapiens, UniProt Q9Y603 1-341); conditions: protein: recombinant; tags: N-terminal GST; dsDNA, one strand shown
T10 sequence: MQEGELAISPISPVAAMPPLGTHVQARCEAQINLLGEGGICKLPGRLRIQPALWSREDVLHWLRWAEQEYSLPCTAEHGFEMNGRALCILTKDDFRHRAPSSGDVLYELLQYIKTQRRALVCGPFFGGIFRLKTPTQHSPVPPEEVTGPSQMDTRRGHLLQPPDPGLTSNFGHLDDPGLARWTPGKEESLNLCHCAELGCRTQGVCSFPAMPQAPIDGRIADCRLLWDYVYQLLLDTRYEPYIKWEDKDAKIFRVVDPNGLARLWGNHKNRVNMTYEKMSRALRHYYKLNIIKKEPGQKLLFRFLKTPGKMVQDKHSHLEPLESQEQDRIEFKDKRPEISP
Procedure, shortened: as §1

ELF5 = target: T11, ELF5 (Homo sapiens, UniProt Q9UKW6-2 1-255); conditions: protein: recombinant; tags: N-terminal GST; dsDNA, one strand shown
T11 sequence: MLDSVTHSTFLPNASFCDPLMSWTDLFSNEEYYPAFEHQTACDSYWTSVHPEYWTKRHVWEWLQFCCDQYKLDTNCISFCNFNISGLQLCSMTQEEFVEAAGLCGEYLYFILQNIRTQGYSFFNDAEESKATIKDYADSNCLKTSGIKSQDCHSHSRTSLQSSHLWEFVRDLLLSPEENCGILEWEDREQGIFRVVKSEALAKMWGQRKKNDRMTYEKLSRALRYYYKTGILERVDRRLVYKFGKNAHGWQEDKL
Procedure, shortened: as §1

ETV3 = target: T12, ETV3 (Homo sapiens, UniProt P41162-2 1-143); conditions: protein: recombinant; tags: N-terminal GST; dsDNA, one strand shown
T12 sequence: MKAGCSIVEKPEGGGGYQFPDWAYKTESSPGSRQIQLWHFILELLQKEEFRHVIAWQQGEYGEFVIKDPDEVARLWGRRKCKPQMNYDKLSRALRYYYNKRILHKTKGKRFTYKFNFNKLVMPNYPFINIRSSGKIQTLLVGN
Procedure, shortened: as §1

ETV6 = ETV6 (Homo sapiens, UniProt P41212 1-452); conditions: protein: recombinant; tags: N-terminal GST; dsDNA, one strand shown
Procedure, shortened: as §1

Sequence of ETV1 (P50549 whole entry): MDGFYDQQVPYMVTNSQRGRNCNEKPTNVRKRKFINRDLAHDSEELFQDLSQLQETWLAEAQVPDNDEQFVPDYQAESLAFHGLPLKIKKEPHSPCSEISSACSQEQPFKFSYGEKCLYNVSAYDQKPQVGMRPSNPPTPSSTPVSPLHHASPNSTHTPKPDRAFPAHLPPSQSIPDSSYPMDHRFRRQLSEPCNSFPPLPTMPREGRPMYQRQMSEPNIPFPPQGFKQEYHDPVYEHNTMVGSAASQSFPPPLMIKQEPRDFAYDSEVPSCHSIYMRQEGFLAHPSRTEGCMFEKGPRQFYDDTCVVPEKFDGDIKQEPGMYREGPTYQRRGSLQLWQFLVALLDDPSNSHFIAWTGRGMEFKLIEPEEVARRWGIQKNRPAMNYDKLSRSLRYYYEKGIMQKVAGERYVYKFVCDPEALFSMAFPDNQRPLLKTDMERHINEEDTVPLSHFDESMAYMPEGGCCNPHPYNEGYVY
Sequence of ELF4 (Q99607 whole entry): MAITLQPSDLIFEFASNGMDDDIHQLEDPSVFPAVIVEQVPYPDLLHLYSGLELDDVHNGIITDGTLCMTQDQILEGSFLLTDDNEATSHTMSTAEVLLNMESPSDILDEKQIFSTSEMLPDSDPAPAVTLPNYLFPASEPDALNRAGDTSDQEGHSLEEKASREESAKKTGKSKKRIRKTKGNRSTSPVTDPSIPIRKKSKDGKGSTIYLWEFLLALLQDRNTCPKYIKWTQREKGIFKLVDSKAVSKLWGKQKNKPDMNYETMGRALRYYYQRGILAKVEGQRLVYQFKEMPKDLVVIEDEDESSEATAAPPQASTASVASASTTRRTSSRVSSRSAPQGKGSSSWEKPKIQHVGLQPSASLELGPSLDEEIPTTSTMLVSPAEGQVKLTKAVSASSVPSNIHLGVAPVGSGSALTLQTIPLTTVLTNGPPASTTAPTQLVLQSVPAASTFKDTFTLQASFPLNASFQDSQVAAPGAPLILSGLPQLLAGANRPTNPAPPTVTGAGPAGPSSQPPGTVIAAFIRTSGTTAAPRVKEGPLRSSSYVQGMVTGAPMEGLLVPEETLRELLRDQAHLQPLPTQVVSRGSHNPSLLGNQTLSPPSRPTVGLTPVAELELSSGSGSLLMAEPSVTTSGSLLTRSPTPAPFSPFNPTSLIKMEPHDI
Sequence of ETV5 (P41161 whole entry): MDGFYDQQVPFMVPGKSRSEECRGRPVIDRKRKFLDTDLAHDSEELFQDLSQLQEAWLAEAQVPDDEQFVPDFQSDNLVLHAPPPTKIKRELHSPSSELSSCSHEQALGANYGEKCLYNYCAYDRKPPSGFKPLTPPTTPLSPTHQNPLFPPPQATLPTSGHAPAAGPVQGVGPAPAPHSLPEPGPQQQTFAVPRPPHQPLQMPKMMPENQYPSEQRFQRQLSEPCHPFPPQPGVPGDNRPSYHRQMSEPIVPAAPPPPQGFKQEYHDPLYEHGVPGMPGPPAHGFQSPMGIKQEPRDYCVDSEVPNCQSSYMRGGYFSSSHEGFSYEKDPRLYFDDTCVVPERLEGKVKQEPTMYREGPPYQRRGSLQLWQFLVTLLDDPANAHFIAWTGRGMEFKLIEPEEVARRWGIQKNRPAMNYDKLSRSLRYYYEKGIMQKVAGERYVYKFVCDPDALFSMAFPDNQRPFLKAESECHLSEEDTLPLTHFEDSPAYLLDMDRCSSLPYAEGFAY
Sequence of HSF1 (Q00613 whole entry): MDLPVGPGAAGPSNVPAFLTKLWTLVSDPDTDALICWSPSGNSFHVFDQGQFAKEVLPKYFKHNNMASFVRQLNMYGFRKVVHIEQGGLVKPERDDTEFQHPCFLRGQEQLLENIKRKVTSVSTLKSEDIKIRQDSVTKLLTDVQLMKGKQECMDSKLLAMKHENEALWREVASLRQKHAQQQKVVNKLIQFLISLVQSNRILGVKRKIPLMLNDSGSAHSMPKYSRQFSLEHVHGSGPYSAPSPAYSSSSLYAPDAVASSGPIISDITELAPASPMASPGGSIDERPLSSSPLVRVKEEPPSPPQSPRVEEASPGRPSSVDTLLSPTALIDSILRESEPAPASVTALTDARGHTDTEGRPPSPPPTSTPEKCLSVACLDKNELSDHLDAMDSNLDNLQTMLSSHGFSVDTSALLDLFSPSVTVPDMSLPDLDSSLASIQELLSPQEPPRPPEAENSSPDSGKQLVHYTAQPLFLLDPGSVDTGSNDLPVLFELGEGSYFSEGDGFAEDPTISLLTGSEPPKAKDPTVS
Sequence of ETV6 (P41212 whole entry): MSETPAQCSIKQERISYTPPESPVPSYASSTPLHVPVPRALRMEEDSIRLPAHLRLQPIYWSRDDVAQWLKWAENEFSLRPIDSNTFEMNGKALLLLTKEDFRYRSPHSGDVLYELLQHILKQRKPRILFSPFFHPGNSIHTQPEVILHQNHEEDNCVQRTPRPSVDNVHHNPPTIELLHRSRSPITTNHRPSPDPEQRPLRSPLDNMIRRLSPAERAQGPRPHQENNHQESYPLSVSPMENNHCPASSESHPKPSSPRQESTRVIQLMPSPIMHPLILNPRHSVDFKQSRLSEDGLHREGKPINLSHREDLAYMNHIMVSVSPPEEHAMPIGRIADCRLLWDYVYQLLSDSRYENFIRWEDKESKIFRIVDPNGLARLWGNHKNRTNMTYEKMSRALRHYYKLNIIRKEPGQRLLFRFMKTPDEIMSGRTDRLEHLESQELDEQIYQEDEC
Sequence of CRX (O43186 whole entry): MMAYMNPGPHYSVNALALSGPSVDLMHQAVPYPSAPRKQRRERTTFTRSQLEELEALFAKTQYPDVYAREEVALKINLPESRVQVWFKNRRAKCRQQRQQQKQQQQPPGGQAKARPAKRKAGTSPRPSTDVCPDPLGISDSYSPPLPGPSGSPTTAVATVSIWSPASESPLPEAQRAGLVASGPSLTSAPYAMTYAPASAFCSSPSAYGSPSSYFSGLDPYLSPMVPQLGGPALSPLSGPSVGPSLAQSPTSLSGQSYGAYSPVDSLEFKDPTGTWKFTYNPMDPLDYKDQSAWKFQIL

Sequence: TAGATT
- binding signal (FEV): 1.14 fold enrichment (6-mer frequency, TF over GST control)
- binding signal (ETV5): 1.12 fold enrichment (6-mer frequency, TF over GST control)
- binding signal (HSF1): 2.19 fold enrichment (6-mer frequency, TF over GST control)
- binding signal (SPIC): 1.28 fold enrichment (6-mer frequency, TF over GST control)
- binding signal (ELF4): 1.19 fold enrichment (6-mer frequency, TF over GST control)
- binding signal (ELK4): 1.29 fold enrichment (6-mer frequency, TF over GST control)
- binding signal (ETV2): 1.13 fold enrichment (6-mer frequency, TF over GST control)
- binding signal (ELF3): 1.07 fold enrichment (6-mer frequency, TF over GST control)
- binding signal (CRX): 2.29 fold enrichment (6-mer frequency, TF over GST control)
- binding signal (ETV1): 1.22 fold enrichment (6-mer frequency, TF over GST control)
- binding signal (ERF): 1.37 fold enrichment (6-mer frequency, TF over GST control)
- binding signal (ETV3L): 1.31 fold enrichment (6-mer frequency, TF over GST control)
- binding signal (ETS2): 1.13 fold enrichment (6-mer frequency, TF over GST control)
- binding signal (SPDEF): 1.15 fold enrichment (6-mer frequency, TF over GST control)
- binding signal (ETV7): 1.22 fold enrichment (6-mer frequency, TF over GST control)
- binding signal (ELF5): 1.11 fold enrichment (6-mer frequency, TF over GST control)
- binding signal (ETV3): 1 fold enrichment (6-mer frequency, TF over GST control)
- binding signal (ETV6): 1.17 fold enrichment (6-mer frequency, TF over GST control)
